{"source": "PubChem BioAssay (Tox21)", "note": "Values joined by “and” are separate entries in the source; they are usually repeats but may differ in a detail not shown here. Equal values may be shown once. Inconclusive results are not listed. A structure can be active in one record and inactive in another. Active and inactive are the calls of the source. Unless noted, calls come from the whole dose curve; as a rule, active = well fitted cell-killing curve with a large enough effect in the repeat runs; inconclusive = weak or mixed curves, or effect the other way; inactive = no such curve, though single readings can be large or run the other way. % is set by controls: 0 for no effect and ±100 for the full control effect; potency is the fitted concentration of half-maximal effect.", "data": [{"test": "qHTS assay to identify small molecule antagonists of the peroxisome proliferator-activated receptor gamma (PPARg) signaling pathway - cell viability counter screen (AID 743194); note: nearly all actives have a fitted effect of over 55% in size", "settings": "PPARg-bla HEK293H viability, CellTiter-Glo luminescence, 17 h; Potency: co-treated with 50 nM rosiglitazone unless noted; series mostly up to 62.6 µM; activity change, negative = cytotoxicity: at the top concentration", "summary_of_the_method": "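PPARg-UAS-bla HEK293H cells were plated, rested 5 h at 37 C, then treated with compounds plus rosiglitazone (50 nM final) for 17 h at 37 C; viability was then read by CellTiter-Glo luminescence after 30 min at room temperature.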", "values": [{"smiles": "c1ccc(NNc2ccccc2)cc1", "Potency": "inactive"}, {"smiles": "Cc1cc(C)cc(C)c1", "Potency": "inactive"}, {"smiles": "CC(C)(c1cc(Cl)c(O)c(Cl)c1)c1cc(Cl)c(O)c(Cl)c1", "Potency": "49 µM (active) and 24.5 µM (active)"}, {"smiles": "COc1ccc(C(CN(C)C)C2(O)CCCCC2)cc1", "note": "(stereo not drawn)", "Potency": "inactive"}, {"smiles": "CN(C)c1ccc(C(=O)c2ccc(N(C)C)cc2)cc1", "Potency": "inactive"}, {"smiles": "Nc1ccncc1", "Potency": "inactive"}, {"smiles": "CCOc1cc(C=O)ccc1O", "Potency": "inactive"}, {"smiles": "CCCCCCCCC(=O)NCc1ccc(O)c(OC)c1", "activity change, negative = cytotoxicity": "15.3% (inactive)"}, {"smiles": "CC(C)c1ccc(CO)cc1", "activity change, negative = cytotoxicity": "0.12% (inactive)"}, {"smiles": "CCOC(=S)S", "Potency": "inactive"}, {"smiles": "N#CCCCl", "activity change, negative = cytotoxicity": "26.9% (inactive)"}, {"smiles": "O=C(O)C(F)(F)C(F)(F)C(F)(F)C(F)(F)C(F)(F)C(F)(F)C(F)(F)F", "Potency": "inactive"}, {"smiles": "NNC(=S)NN", "activity change, negative = cytotoxicity": "-0.583% [at 81.1 µM, co-treated with 50 nM rosiglitazone] (inactive)"}, {"smiles": "Nc1ccc(Cl)cc1N", "activity change, negative = cytotoxicity": "-0.0607% [at 81.1 µM, co-treated with 50 nM rosiglitazone] (inactive)"}, {"smiles": "CC(C)N(C(=O)SCC(Cl)=C(Cl)Cl)C(C)C", "Potency": "inactive"}, {"smiles": "CCOCN(C(=O)CCl)c1c(C)cccc1CC", "Potency": "inactive"}, {"smiles": "CCCCOCCOP(=O)(OCCOCCCC)OCCOCCCC", "Potency": "inactive"}, {"smiles": "C=CCc1ccc2c(c1)OCO2", "Potency": "inactive"}, {"smiles": "Oc1cc(Cl)ccc1Oc1ccc(Cl)cc1Cl", "Potency": "6.31 µM (active)"}, {"smiles": "C1=Cc2cccc3cccc1c23", "Potency": "inactive"}, {"smiles": "C#CCOS(=O)OC1CCCCC1Oc1ccc(C(C)(C)C)cc1", "note": "(stereo not drawn)", "Potency": "2.45 µM (active)"}, {"smiles": "Nc1ccc(-c2ccccc2)cc1", "activity change, negative = cytotoxicity": "29.6% (inactive)"}, {"smiles": "CCC(C)c1ccc(O)cc1", "note": "(stereo not drawn)", "Potency": "inactive"}, {"smiles": "Nc1ccc(-c2ccc(N)c(N)c2)cc1N", "Potency": "inactive"}, {"smiles": "O=Cc1ccco1", "activity change, negative = cytotoxicity": "27.5% (inactive)"}, {"smiles": "C=CC(=O)OCCO", "Potency": "inactive"}, {"smiles": "Cc1ccc(N)c(N)c1", "Potency": "inactive"}, {"smiles": "O=C(CCl)c1ccccc1", "Potency": "inactive"}, {"smiles": "C[C@]12CCC(=O)C[C@@H]1CC[C@@H]1[C@@H]2CC[C@]2(C)[C@@H](O)CC[C@@H]12", "activity change, negative = cytotoxicity": "-20% [at 62.6 µM] (inactive)"}, {"smiles": "CCC(C)(c1ccc(O)cc1)c1ccc(O)cc1", "activity change, negative = cytotoxicity": "-3.65% (inactive)"}, {"smiles": "N#Cc1cc(Br)c(O)c(Br)c1", "activity change, negative = cytotoxicity": "-17.4% (inactive)"}, {"smiles": "N[C@@H](Cc1ccc(N(CCCl)CCCl)cc1)C(=O)O", "Potency": "inactive"}, {"smiles": "CC(C)=CC1C(C(=O)OCc2coc(Cc3ccccc3)c2)C1(C)C", "note": "(stereo not drawn)", "Potency": "inactive"}]}, {"test": "qHTS assay for small molecule agonists of the antioxidant response element (ARE) signaling pathway (AID 743202; active = well fitted activation curve with a large enough effect in the signal ratio in the repeat runs, not every such curve was filed as active; the % refers to the signal ratio)", "settings": "HepG2 ARE-bla reporter, beta-lactamase FRET, 16 h; series mostly up to 73.3 µM; activation: at the top concentration", "summary_of_the_method": "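Compounds delivered in DMSO to ARE-bla HepG2 cells (2,000 cells/well, pre-incubated 5 h) and left 16 h at 37 C. LiveBLAzer B/G FRET substrate then added for 2 h at RT before fluorescence reading.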", "values": [{"smiles": "c1ccc(NNc2ccccc2)cc1", "activation": "-2.55% [at 94.8 µM] (inactive)"}, {"smiles": "Cc1cc(C)cc(C)c1", "activation": "-8.97% (inactive)"}, {"smiles": "c1cc(OCC2CO2)ccc1Cc1ccc(OCC2CO2)cc1", "note": "(stereo not drawn)", "Potency": "61.4 µM (active) and 61.1 µM (active)"}, {"smiles": "CC(C)(c1cc(Cl)c(O)c(Cl)c1)c1cc(Cl)c(O)c(Cl)c1", "Potency": "15.4 µM (active) and 19.3 µM (active)"}, {"smiles": "COc1ccc(C(CN(C)C)C2(O)CCCCC2)cc1", "note": "(stereo not drawn)", "Potency": "inactive"}, {"smiles": "Nc1ccncc1", "Potency": "inactive"}, {"smiles": "CCOc1cc(C=O)ccc1O", "Potency": "inactive"}, {"smiles": "CCCCCCCCC(=O)NCc1ccc(O)c(OC)c1", "activation": "19.9% (inactive)"}, {"smiles": "CC(C)c1ccc(CO)cc1", "Potency": "inactive"}, {"smiles": "CCOC(=S)S", "activation": "14.2% (inactive)"}, {"smiles": "N#CCCCl", "Potency": "inactive"}, {"smiles": "O=C(O)C(F)(F)C(F)(F)C(F)(F)C(F)(F)C(F)(F)C(F)(F)C(F)(F)F", "Potency": "27.3 µM (active) and 21.6 µM (active)"}, {"smiles": "NNC(=S)NN", "activation": "5.28% (inactive)"}, {"smiles": "CCc1cccc(CC)c1N(COC)C(=O)CCl", "Potency": "4.19 µM (active) and 4.86 µM (active)"}, {"smiles": "CC(C)N(C(=O)SCC(Cl)=C(Cl)Cl)C(C)C", "activation": "1.76% (inactive)"}, {"smiles": "C=CCc1ccc2c(c1)OCO2", "Potency": "inactive"}, {"smiles": "S=C1NCCN1", "activation": "-6.76% (inactive)"}, {"smiles": "C#CCOS(=O)OC1CCCCC1Oc1ccc(C(C)(C)C)cc1", "note": "(stereo not drawn)", "Potency": "970 nM (active) and 1.72 µM (active)"}, {"smiles": "Nc1ccc(-c2ccccc2)cc1", "Potency": "inactive and 27.3 µM (active)"}, {"smiles": "CCC(C)c1ccc(O)cc1", "note": "(stereo not drawn)", "activation": "2.48% (inactive)"}, {"smiles": "O=Cc1ccco1", "activation": "5.61% (inactive)"}, {"smiles": "Cc1ccc(N)c(N)c1", "Potency": "8.66 µM (active) and 10.9 µM (active)"}, {"smiles": "C[C@]12CCC(=O)C[C@@H]1CC[C@@H]1[C@@H]2CC[C@]2(C)[C@@H](O)CC[C@@H]12", "Potency": "27 µM (active)"}, {"smiles": "N[C@@H](Cc1ccc(N(CCCl)CCCl)cc1)C(=O)O", "Potency": "inactive"}, {"smiles": "CC(C)=CC1C(C(=O)OCc2coc(Cc3ccccc3)c2)C1(C)C", "note": "(stereo not drawn)", "Potency": "54.5 µM (active) and 30.6 µM (active)"}]}]}
